The subject of the assay is VDR:RXRa (NR concentration 270 nM, RXRa partner concentration 90 nM). As to the kind of experiment: PBM binding z-score (relative to random genomic background probes); higher = stronger binding; sequences stand for … in GC…GCGATTGACAGCGTAGAATGAAGG
The method, then:
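Protein-binding microarray (Agilent 4x180K custom design, double-stranded 60-nt probes: 5' GC cap, 34-nt variable region, 24-nt constant primer region; full probe sequence given). Purified or IVT nuclear receptor:RXRα heterodimers (3:1 NR:RXRα, mostly 270:90 nM) or homodimers were incubated for 1 h in PBS with 2% milk and no ligand, then detected with Alexa488 antibodies. Fluorescence from o1-orientation probes (~5 replicates averaged) was converted to z-scores against 500 random hg19 background probes. Variable regions are seed direct-repeat (DR0–DR5) sites, all their single-nucleotide variants and half-site ablations.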
In the case of CCTACTGGGCCAAGGTCATGGATCAGTCAAAGCA, the PBM binding z-score turned out to be 3.05.
Next, ACAGACAGGTGAGTGAAGGTAACTCAGCTGGACG: -0.401; TCTTGTAGATCAACAGGAGGTTAACAAAGATCGA: 0.812.
Next, AATACAGGGTCACTATGCCAGAGTAGGTACGAAT: 3.91.
Next, GGAACTAGGGCATTCGAGTTGATAGCATGGCGAT: 1.23; CCAGACAGGTGAGACGGTAACTCAGCCTCGATTA: -0.29.
CAGCCTAGGTCAGGGGCAGTATAGGAGGAACGTT came in with a PBM binding z-score of 0.806.
Take AGTCAAAGTTCAGGACGAGGTAACGTAGAGCACG: the PBM binding z-score came out at 2.91.
On to ACTTACGGGTAAACGAGGTTATAGCACGCGTATA, for which the PBM binding z-score was 4.1.
Then CCAGATAGGTGAAAGGTAACTCAGTCTGGTACGC, with 0.921.
For CGAACTAGGTCATTGACAGGACAGTGAATAGTAA, the PBM binding z-score was found to be 2.2.
Then ACTATTAGTTGAGAGGAGGGCAACCGATAGGTTG, with 0.152; and TCATATAGGTATACAGGTGAAAGTCCGTAAGTTA, with 1.07; and CGTTACGGGTCACTGACAGGTTATAGCATTTGGA, with 3.87.
Next, GGAACGAGGGCATTCGATTTGATAGCATGGCGAT: 1.73.
Then CCGACTGGGGCTAGGTTACCATAACGCACAGCCA, with -0.65; and CGTGCAAGGTCATAGGAGGTCAGTGAAGACAGAT, with 6.87.
In turn, GGGACGAGGGCATTCGAGTTGATAGCATGGCGAT returned a PBM binding z-score of 3.62.
In the case of CCGACTGGGGCATGGTTACCATAACGCACAGCCA, the PBM binding z-score was -0.609.
Then CCTTACGGGTCAATGTTATAGCACGGGTGGTACG, with 2.57; and GCTTACGGGTCAAAGGTTATAGAATGAATAGAAT, with 5.63.
TCATATAGGTAAAGGTGACAGTCGAACGATATGA came in with a PBM binding z-score of 0.874.
On to TCATATAGGTAATACAGGTGAAATTCGGCATCTA, for which the PBM binding z-score turned out to be 1.12.
Sequence AGAATGAGTTTATACGTAGATCAGGGAAGAAAGT gave a PBM binding z-score of 1.71.
Next, GCTAGCAGGCCGTTTGGGTCACTCAATGACGGGC: 0.00602; TCTAATTGGTCACGGAGGTCACACACGACGGGTA: 6.1; CCTACTGGGCCATCAGGTCATTGAGATCAACGTT: 3.41.
Sequence ATCTCTAGGTAAGACTCAGTTTAGTGAAGAACGC displayed a PBM binding z-score of 0.468.
Then ACATGTAGGTTACATCCGGGTCATTCAGGCTATG, with 4.11; and CGTGCTAGGTCATGGTCAGCTAATCTACAGTATG, with 1.7; and CCGACTGGTGCAAGGTTACCATAACGCACAGCCA, with 0.278.
For the sequence CCGACTGGGGCATAAGGTTACCTTAAGCCAGCCC, the PBM binding z-score worked out at 0.0606.
GCAGACAGGTGAAACCCAGGTAACTCAGGGTGGC returned a PBM binding z-score of -0.302.
Next, TTACAAAGGTGAAGGTCGTTGATCCCTCTGTAGA: 2.19; ACTATTAGTTGAGACGAGGGGAACCGATAGGTTG: -0.291; ATCTCTAGGTAAAGTTCAGTGAGAGATCGATAGA: 1.64.
Then TAGCCTAGGTCATTGGGGCAGTATAGTACGCATC, with 3.19; and CGAACGAGGGCATGAATTGATAGCAAATGCCGAT, with 0.33; and CGAACTAGGTCATTGACAGAACAGTGAATAGTAA, with 1.97.
Next, TCGTGTAGGTTAGGGGCATTCAGAATGGCGTCGA: 0.914.

For the origin of these results see the supplement of paper PMC6555819.
